In the library only some 4.6% were active in any assay of this set; here they are far more common.
TRHR ag: qHTS for Small Molecule Agonists and Allosteric Enhancers of Human TRH Receptor: Primary Screen for Agonists. Thyrotropin-releasing hormone receptor (Homo sapiens), P34981. TRHR cells, calcium flux fluo-8, FDSS agonist mode. activation, % at 2 µM. 0.18% of 360,000 active. AID 493084, 2011; note: 0% is about no effect
Target sequence (P34981 whole entry, looked up): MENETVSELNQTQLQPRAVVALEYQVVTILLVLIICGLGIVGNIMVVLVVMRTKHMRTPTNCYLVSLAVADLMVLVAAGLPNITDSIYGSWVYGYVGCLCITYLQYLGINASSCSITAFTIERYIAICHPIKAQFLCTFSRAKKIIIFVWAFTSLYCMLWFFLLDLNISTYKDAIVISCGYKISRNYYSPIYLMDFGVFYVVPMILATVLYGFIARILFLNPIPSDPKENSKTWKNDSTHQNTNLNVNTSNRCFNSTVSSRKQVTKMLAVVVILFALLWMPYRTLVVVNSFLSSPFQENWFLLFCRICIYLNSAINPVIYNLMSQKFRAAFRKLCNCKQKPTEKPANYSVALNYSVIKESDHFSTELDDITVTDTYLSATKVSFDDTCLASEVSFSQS
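TRHR-expressing cells loaded with fluo-8 calcium dye; 23 nL library compound pin-transferred, kinetic FDSS fluorescence (Ex 480/Em 530) recorded about 180 s for agonist-induced calcium release, before a 10 nM TRH EC20 addition for potentiator mode.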
D1 antagonist: Antagonist of Human D 1 Dopamine Receptor: qHTS; HEK293 TREx D1 cells, calcium flux, dopamine EC80; hits give low values; activity change, negative = inhibition, % at 10 µM; AID 504652, 2011; D(1A) dopamine receptor (Homo sapiens), P21728; 3.2% of 360,000 active; in the data active = activity change below about -30%; note: % is set by controls: 0 for no effect and ±100 for the full control effect
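Tetracycline-induced HEK293 T-REx cells with force-coupled D1 receptor were loaded with a no-wash calcium dye. Compound was added after a 10 s baseline and read kinetically for 180 s; EC80 dopamine was then added and calcium flux followed another 180 s.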
D1 ag: Allosteric Agonists of the Human D1 Dopamine Receptor: qHTS | D(1A) dopamine receptor (Homo sapiens), P21728 | HEK293 T-REx D1 cells, calcium flux, agonist mode | activation, % at 2 µM | 1% of 360,000 active; note: 0% is about no effect
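Agonism was scored from calcium flux recorded over 180 s (1 read/s) after pintool compound addition, following a 10-cycle baseline. Cells were inducible force-coupled HEK293 TREx D1, plated overnight at 30 C and loaded with no-wash calcium dye.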
TRHR enhancer: qHTS for Small Molecule Agonists and Allosteric Enhancers of Human TRH Receptor: Primary Screen for Enhancers; Thyrotropin-releasing hormone receptor (Homo sapiens), P34981; TRHR cells, fluo-8 calcium fluorescence, EC20 TRH enhancement; enhancement, % at 2 µM; 0.66% of 360,000 active; in the data active = enhancement above about 30%; note: 0% is about no effect
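Enhancer read-out: after compound pinning and an initial kinetic agonist-mode read, an EC20 of TRH (10 nM final) was injected and fluo-8 calcium signal (Ex 480/Em 530) followed at 1 s/cycle for 100 cycles in TRHR-expressing cells.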
Epigenetic reg: Quantitative High-Throughput Screen for Regulators of Epigenetic Control; murine LDR cells, GFP reporter derepression, 30 h; Potency, µM (doses to about 53.9 µM), for the others: at the highest dose GFP activation, hits mostly activators; 0.2% of 280,000 active; AID 1865, 2009; active = well fitted activation curve with a large enough effect; inconclusive = small, poorly fitted or top-dose-only effect; note: potency is the fitted concentration of half-maximal effect; % of control where 0% means no effect; nearly all actives have a fitted effect of over 60% in size
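In this reporter-derepression format, murine cells bearing a silenced integrated CMV-GFP locus incubate with test compound (30 h, 37 C), then are washed and imaged; fluorescent objects of 20–120 um count as induced cells.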
D1 potentiator: Potentiators of Human D1 Dopamine Receptor: qHTS; HEK293 TREx D1 cells, calcium flux, dopamine EC20 potentiation; 0.036% of 360,000 active; potentiation, % at 10 µM; D(1A) dopamine receptor (Homo sapiens), P21728; in the data active = potentiation above about 30%; note: 0% is about no effect
* = called active by the depositor; ? = inconclusive; nt = no result given; [ ] = dose if it differs, or a comment. Cut-off read from the data, not from the text of the source, unless noted: active = activation above about 30%; inactive = the rest.

SMILES | TRHR ag | D1 antagonist | D1 ag | TRHR enhancer | Epigenetic reg | D1 potentiator
CN(C)/C=C(\C#N)C(=O)N/N=C/c1ccccc1 | 1 | -31* | 3 | 2 | 0% | 0
COc1ccc(N2CCN(C(CNS(=O)(=O)c3c(C)cc(C)cc3C)c3ccco3)CC2)cc1 (centres undefined) | 0 | nt | 5 | 4 | 3% | -5
COc1cc(NC(=O)COCc2cc(-c3ccc4c(c3)OCO4)on2)cc(OC)c1 | 1 | -1 | 13 | -4 | 1% | -1
CCc1ccc(NC(=O)c2ccc(F)c(S(=O)(=O)N3CCN(c4cc(C)ccc4C)CC3)c2)cc1 | 0 | -7 | -1 | 1 | 5% | 1
Cc1nc2c(-c3ccccc3)c(C)nn2c(C)c1CCC(=O)NCc1ccc(F)cc1 | 0 | -12 | 0 | 6 | -1% | -6
CC(C)(c1ccccc1)c1ccc(OCCN2CCOCC2)cc1 | 0 | 0 | 4 | 5 | nt | -7
O=C1NC(=Nc2ccccc2)S/C1=C\C=C\c1ccco1 | -1 | 14 | 7 | 1 | 2% | -3
Cc1ccc(C)c(Cn2c(=O)cc(C(F)(F)F)c3c(C)nn(C)c32)c1 | 0 | 11 | 4 | 2 | 3% | -6
Cc1ccc(C(=O)O)cc1N1C(=O)c2cccc3c([N+](=O)[O-])ccc(c23)C1=O | 2 | -4 | 7 | 12 | nt | -1
O=S(=O)(c1ccc(Br)cc1)c1nnn2c1nc(NCc1cccs1)c1sccc12 | 1 | -5 | 6 | 2 | 17% | -6
CC(=O)c1ccc(NC(=O)Cn2nc(C(F)(F)F)c3c2CCC3)cc1 | 0 | -6 | 8 | 28 | 0% | -5
COc1ccc(S(=O)(=O)c2c(C(=O)c3ccc(C)c(C)c3)cnc3ccc(C)cc23)cc1 | 1 | 10 | 9 | -3 | 1% | -2
CCCOc1cccc(C2C(C(=O)c3ccco3)=C(O)C(=O)N2c2nnc(C)s2)c1 (centres undefined) | 9 | 5 | 76* | 12 | nt | nt
CCc1ccc(NC(=O)CSC2=C(C#N)C(c3ccco3)C3=C(CCCC3=O)N2)cc1 (centres undefined) | 1 | -61* | 0 | 1 | -2% | -11
COc1cc(NC(=O)c2ccc(C)cc2)ccc1NC(=O)c1cc2ccccc2o1 | -1 | 4 | 4 | -4 | 1% | -6
CC(=O)N1CCc2cc(S(=O)(=O)NC(Cc3ccccc3)C(=O)Nc3cccc(C)c3)ccc21 (centres undefined) | -1 | -38* | 2 | 6 | 0% | -2
O=C1OC(C2=CCCCC2)=NC12CC2 | nt | nt | nt | nt | 0%[10.1 µM] | nt
CCOC(=O)c1c(-c2cccs2)csc1NC(=O)C(C)(C)C | 0 | 9 | 34* | 0 | 1% | 9
Cc1[nH]c2ccccc2c1SCC(=O)N1CCN(c2ccccc2)CC1 | 0 | -43* | -1 | 11 | -1% | -7
O=C(CCCc1nc(-c2ccccc2)no1)Nc1cccnc1 | 0 | -17 | 6 | 9 | -3% | -10
CCc1ccc(CNC(=O)C2CCN(C(=O)c3ccc(-n4ccc5ccccc54)s3)CC2)cc1 | 1 | -23 | 3 | 14 | -3% | -4
Cc1ccc(C)c(OCCC(=O)OCC(=O)NC(=O)NC2CCCC2)c1 | 0 | -36* | 6 | -7 | nt | -5
COc1ccc(OC)c(NC(=O)Cn2cc(C(=O)c3cccs3)c3ccccc32)c1 | 0 | -34* | 1 | 7 | 1% | 4
O=c1c(NCc2ccccc2Cl)nccn1-c1ccccc1 | 0 | -3 | 3 | -2 | 7% | -4
O=c1c2c3c(sc2n(Cc2ccc(F)cc2Cl)c(=O)n1-c1ccc(Cl)cc1)CCC3 | -2 | -20 | 11 | -2 | 1% | -1
SMILES | TRHR ag | D1 antagonist | D1 ag | TRHR enhancer | Epigenetic reg | D1 potentiator
O=C(c1ccccc1)N1CCC(CC2CC(c3cccc(Br)c3)=NO2)(C(=O)NCC2CCCCC2)CC1 (centres undefined) | -1 | -53* | 2 | -5 | nt | -9
O=C(COc1ccc2c(c1)CCC2)N1CCN(c2cccc(C(F)(F)F)c2)CC1 | 0 | -44* | 8 | 20 | -1% | -2
Cc1nnc(NCc2ccccc2)c2c1nnn2Cc1ccccc1Cl | 0 | -2 | 1 | -1 | -3% | 2
C/C(=N\NC(=O)c1ccco1)c1ccc(NC(=O)C(F)(F)F)cc1 | 0 | -18 | 5 | 39* | nt | -4
COc1ccc(C(C)NC(=O)c2ccccc2)cc1 (centres undefined) | 0 | 6 | 3 | 1 | -1% | -4
CCCN(CCC)c1nc(N)nc(-c2cc(Cl)ccc2OC)n1 | 0 | -75* | 2 | 0 | 4% | -12
CCOc1ccc(CCNc2nc3c(c(=O)n(C)c(=O)n3C)n2CC)cc1OCC | -3 | -31* | 6 | -2 | 3% | -10
COc1ccc(C(=O)NCCSc2c(C)[nH]c3ccccc23)cc1 | 0 | -24 | 7 | -2 | -1% | 0
CC(C)c1ccc2nc3sc(C(=O)N4CCc5ccccc5C4)c(N)c3cc2c1 | 8 | 1 | 31* | -2 | ? | 0
CCOC(=O)c1cc(C)n(CC2CCC(C(=O)Nc3cccc(Cl)c3)CC2)c1C (centres undefined) | 1 | -3 | 1 | 1 | 0% | 0
Cn1cc(Br)c(C(=O)N/N=C/c2cccc(OC3CSC3)c2)n1 | 0 | -30* | 2 | -2 | 3% | 2
FC(F)(F)c1cccc(Nc2c3c(nc4ccc(Cl)cc24)CCC3)c1 | 2 | -32* | 5 | -6 | 6% | -1
O=C(c1c(F)cccc1F)N1CCCC(c2nc(-c3ccc(F)cc3)no2)C1 (centres undefined) | 0 | -31* | 6 | 3 | nt | 2
COc1ccc(OC)c(NC(=O)CN2C(=O)COc3ccc(S(=O)(=O)NC4CCCC4)cc32)c1 | 0 | 12 | -2 | 4 | 0% | -5
COC(=O)[C@@H](NC(=O)Nc1ccc(OC(F)(F)F)cc1)C(C)C | 0 | -42* | 11 | -2 | -1% | -10
Cc1ccccc1NC(=O)c1ccc(NS(=O)(=O)c2cc(C(C)(C)C)cc(C)c2C)cc1 | 0 | -85* | 0 | 0 | 0% | -5
CO[C@@H]1COC(=O)[C@H](COCc2ccccc2)NC(=O)C/C=C\[C@@H](C)[C@H](OC)COC(=O)[C@@H](C)NC(=O)C/C=C\[C@H]1C | nt | nt | nt | nt | 0%[10.1 µM] | nt
COc1ccc(CCNC(=O)c2ccc3c(c2)NC(=O)CS3)cc1OC | 0 | -33* | 1 | 2 | nt | -1

Bioassay records: PubChem BioAssay, National Center for Advancing Translational Sciences (NCATS)
